Test results published in the supplement of paper PMC11060735.
“And” between values parts separate entries of the source, which are not always exact repeats. Equal entries are not always repeated. Structures can show the parent of a compound that is named as a salt. ± gives the standard deviation of the averaged measurements. In all, about 1,800 compounds were measured (“GFP- (p16Ink4a-) cell count relative to negative-control wells”: median about 0.99, lowest 2% from about 0.5 on). For the sample, the lowest values were picked, then their nearest neighbours and some compounds at random.

test system: mouse p16Ink4a+/- lung fibroblasts (INKBRITE, bleomycin-injured); test: GFP- (p16Ink4a-) cell count relative to negative-control wells (fold of vehicle); higher = more p16Ink4a- cells surviving; details: 1 µM; 3 days

Question: Which GFP- does the source give for `Cn1ncnc1[C@H]1c2nnc(O)c3cc(F)cc(c23)N[C@@H]1c1ccc(F)cc1` here?
Answer: 0.616 ± 0.066

Question: `Cc1ccnc2c1NC(=O)c1cccnc1N2C1CC1` [Nevirapine] was tested. Which GFP- did it give?
Answer: 1.06

Question: How did the GFP- turn out when `Cc1cc(C)c(/C=C2\C(=O)Nc3ccccc32)[nH]1` [Semaxanib] was run?
Answer: 0.862

Question: With `Cc1c[nH]c(-c2cnc(NCCNc3ccc(C#N)cn3)nc2-c2ccc(Cl)cc2Cl)n1` as the compound, how does the GFP- read?
Answer: 1.14

Question: Which GFP- does the source give for `NS(=O)(=O)c1ccc(NC(=O)Nc2ccc(F)cc2)cc1` here?
Answer: 1.06

Question: Which GFP- does the source give for `C[C@@]1(C(=O)Nc2ccc(F)nc2)CCCN1c1nc(Nc2cc(C3CC3)[nH]n2)c2cccn2n1` here?
Answer: 0.776

Question: With `CC1=C(C(=O)OC2CCCCC2)C(c2ccc([N+](=O)[O-])cc2)C2=C(O)CC(C)(C)CC2=N1` (stereo not drawn) as the compound, how does the GFP- read?
Answer: 0.82

Question: Which GFP- does the source give for `O=C1NC(=O)/C(=C/c2cccc(C(F)(F)F)c2)S1` here?
Answer: 0.979 ± 0.056

Question: `COc1ccc(-c2ccc3cc(C(=O)O)ccc3c2)cc1C12CC3CC(CC(C3)C1)C2` [Adapalene] was tested. Which GFP- did it give?
Answer: 1.05

Question: With `CN1CCN(S(=O)(=O)c2ccc(-c3cnc(N)c(C(=O)Nc4cccnc4)n3)cc2)CC1` as the compound, how does the GFP- read?
Answer: 0.998

Question: Which GFP- does the source give for `CCO/C(O)=C1\C(C)=NC(C)=C(C(=O)OC)C1c1cccc(Cl)c1Cl` (stereo not drawn) [Felodipine] here?
Answer: 0.531

Question: `CC1=NC(N)=C(C(=O)OC2CN(C(c3ccccc3)c3ccccc3)C2)C(c2cccc([N+](=O)[O-])c2)/C1=C(/O)OC(C)C` (stereo not drawn) [Azelnidipine] was tested. Which GFP- did it give?
Answer: 1.11

Question: With `CCN(CC)C(=S)SSC(=S)N(CC)CC` [Disulfiram] as the compound, how does the GFP- read?
Answer: 0.453

Question: `Cn1cc(-c2cnn3c(N)c(Br)c([C@@H]4CCCNC4)nc23)cn1` was tested. Which GFP- did it give?
Answer: 0.988

Question: For `Nc1ccc(-c2ccc3ncc4ccc(=O)n(-c5cccc(C(F)(F)F)c5)c4c3c2)cn1` [Torin 2], which GFP- is on record?
Answer: 0.456

Question: How did the GFP- turn out when `CNCC[C@@H](Oc1ccccc1C)c1ccccc1` [Atomoxetine] was run?
Answer: 1.04

Question: For `COc1cc(N2CCC(N(C)C)CC2)ccc1Nc1ncc(Cl)c(Nc2ccccc2P(C)(C)=O)n1`, which GFP- is on record?
Answer: 1.08

Question: With `CNCc1ccc(-c2[nH]c3cc(F)cc4c3c2CCNC4=O)cc1` [Rucaparib] as the compound, how does the GFP- read?
Answer: 0.817 ± 0.037

Question: With `CC1(C)Cc2c(-c3ccccc3)c(-c3ccc(Cl)cc3)c(CC(=O)O)n2C1` [Licofelone] as the compound, how does the GFP- read?
Answer: 0.892

Question: With `Cc1coc2c1C(=O)C(=O)c1c-2ccc2c(C)cccc12` [Tanshinone I] as the compound, how does the GFP- read?
Answer: 1.03

Question: With `COc1c2ccoc2cc2oc(=O)ccc12` [Bergapten] as the compound, how does the GFP- read?
Answer: 1.08

Question: For `Cc1cccc(C)c1OCC(=O)N[C@@H](Cc1ccccc1)[C@@H](O)C[C@H](Cc1ccccc1)NC(=O)[C@H](C(C)C)N1CCCNC1=O` [Lopinavir], which GFP- is on record?
Answer: 0.947

Question: With `CN1CC[C@@H](c2c(O)cc(O)c3c(=O)cc(-c4ccccc4Cl)oc23)[C@@H]1CO` as the compound, how does the GFP- read?
Answer: 0.807

Question: Which GFP- does the source give for `CN1CCOC(c2ccccc2)c2ccccc2C1` (stereo not drawn) [Nefopam] here?
Answer: 1.1

Question: For `CCO/C(O)=C1\C(C)=NC(C)=C(C(=O)OC)C1c1cccc([N+](=O)[O-])c1` (stereo not drawn) [Nitrendipine], which GFP- is on record?
Answer: 1.18

Question: Which GFP- does the source give for `O=C(O)C1=CO[C@@H](O[C@@H]2O[C@H](CO)[C@@H](O)[C@H](O)[C@H]2O)[C@@H]2C(CO)=CC[C@H]12` [Geniposidic acid] here?
Answer: 1.05

Question: For `CCn1cc(C(=O)O)c(=O)c2ccc(C)nc21` [Nalidixic Acid], which GFP- is on record?
Answer: 0.895

Question: `CCOC(=O)[C@H]1O[C@@H]1C(=O)N[C@@H](CC(C)C)C(=O)NCCC(C)C` [Aloxistatin] was tested. Which GFP- did it give?
Answer: 0.833

Question: Which GFP- does the source give for `Cn1c(=O)cc(N2CCC[C@@H](N)C2)n(Cc2cc(F)ccc2C#N)c1=O` [Trelagliptin] here?
Answer: 0.941

Question: For `Cn1c(=O)n(-c2ccc(C(C)(C)C#N)cc2)c2c3cc(-c4cnc5ccccc5c4)ccc3ncc21` [Dactolisib], which GFP- is on record?
Answer: 0.74

Question: How did the GFP- turn out when `CC(=O)[C@]1(O)Cc2c(O)c3c(c(O)c2[C@@H](O[C@H]2C[C@H](N)[C@H](O)[C@H](C)O2)C1)C(=O)c1ccccc1C3=O` [Idarubicin, Idarubicin Hydrochloride] was run?
Answer: 0.224

Question: For `O=C(O)CCNC(=O)c1ccccc1` [Betamipron], which GFP- is on record?
Answer: 1.06

Question: `CO/C(O)=C1\C(C)=NC(C)=C(C(=O)OCCN2CCN(C(c3ccccc3)c3ccccc3)CC2)C1c1cccc([N+](=O)[O-])c1` (stereo not drawn) [Manidipine] was tested. Which GFP- did it give?
Answer: 0.985 and 0.964

Question: `Nc1cc(C(Cl)=C(Cl)Cl)c(S(N)(=O)=O)cc1S(N)(=O)=O` [Clorsulon] was tested. Which GFP- did it give?
Answer: 1.08

Question: How did the GFP- turn out when `O=C1C[C@@H](c2ccc(O)cc2)Oc2cc(O)cc(O)c21` [Naringenin] was run?
Answer: 0.938

Question: With `COc1cc(-c2cc3ccccc3[nH]2)[nH]c1/C=C1\N=C(C)C=C1C` [Obatoclax Mesylate] as the compound, how does the GFP- read?
Answer: 0.249

Question: Which GFP- does the source give for `NC(=O)N1c2ccccc2CC(=O)c2ccccc21` [Oxcarbazepine, Trileptal] here?
Answer: 1.06

Question: With `Cc1cc(C)c2c(c1)[C@@H](N(Cc1cc(C(F)(F)F)cc(C(F)(F)F)c1)c1nnn(C)n1)CCCN2C[C@H]1CC[C@H](C(=O)O)CC1` [Evacetrapib] as the compound, how does the GFP- read?
Answer: 0.993

Question: With `CNC(=O)c1ccc(N2C(=S)N(c3ccc(C#N)c(C(F)(F)F)c3)C(=O)C2(C)C)cc1F` [Enzalutamide] as the compound, how does the GFP- read?
Answer: 1.11

Question: `Cc1nc(NC(=O)N2CCC[C@H]2C(N)=O)sc1-c1ccnc(C(C)(C)C(F)(F)F)c1` was tested. Which GFP- did it give?
Answer: 0.875

Question: How did the GFP- turn out when `O=C(O)c1ccccc1` [Benzoic Acid] was run?
Answer: 1.05

Question: How did the GFP- turn out when `C=CC[N+]1([C@H]2C[C@H]3[C@@H]4CC[C@H]5C[C@H](O)[C@@H](N6CCOCC6)C[C@]5(C)[C@H]4CC[C@]3(C)[C@H]2OC(C)=O)CCCC1` [Rocuronium] was run?
Answer: 0.894

Question: Which GFP- does the source give for `Cc1onc(-c2c(Cl)cccc2Cl)c1C(=O)N[C@@H]1C(=O)N2[C@@H]1SC(C)(C)[C@@H]2C(=O)O` [Dicloxacillin] here?
Answer: 0.966

Question: Which GFP- does the source give for `CC1(C)O[C@@H]2C[C@H]3[C@@H]4CCC5=CC(=O)CC[C@]5(C)[C@@]4(F)[C@@H](O)C[C@]3(C)[C@]2(C(=O)CCl)O1` [Halcinonide] here?
Answer: 1.02

Question: How did the GFP- turn out when `CC(=O)O[C@]1(C(C)=O)CC[C@H]2[C@@H]3C[C@H](C)C4=CC(=O)C=C[C@]4(C)[C@@]3(F)[C@@H](O)C[C@@]21C` [Fluorometholone Acetate] was run?
Answer: 1.14

Question: With `CCOc1ccc2ccccc2c1C(=O)N[C@@H]1C(=O)N2[C@@H]1SC(C)(C)[C@@H]2C(=O)O` [Nafcillin Sodium] as the compound, how does the GFP- read?
Answer: 0.94

Question: With `CCc1cnn2c(NCc3ccc[n+]([O-])c3)cc(N3CCCC[C@H]3CCO)nc12` [Dinaciclib] as the compound, how does the GFP- read?
Answer: 0.383

Question: How did the GFP- turn out when `Sc1ncnc2[nH]cnc12` [Mercaptopurine] was run?
Answer: 1.05

Question: How did the GFP- turn out when `C=C1C(=O)[C@@]23C(CC[C@@H]1[C@H]2O)[C@@]12CO[C@]3(O)[C@@H](O)[C@@H]1C(C)(C)CC[C@@H]2O` (stereo partly drawn) [Oridonin] was run?
Answer: 0.884

Question: With `Cn1nc(C(C)(C)C)cc1C(=O)N[C@@H](Cc1cccc(Cl)c1)C(=O)NCC#N` [Cathepsin Inhibitor 1] as the compound, how does the GFP- read?
Answer: 1.01

Question: `CCCC(C)NC(=O)c1ccc(Cl)c(Cl)c1` (stereo not drawn) was tested. Which GFP- did it give?
Answer: 1.14

Question: For `CN1CCCC(n2nc(Cc3ccc(Cl)cc3)c3ccccc3c2=O)CC1` (stereo not drawn) [Azelastine, Azelastine Hydrochloride], which GFP- is on record?
Answer: 1

Question: For `NC(=O)N/N=C/c1ccc([N+](=O)[O-])o1` [Nitrofural], which GFP- is on record?
Answer: 0.939

Question: `CCN1CCN(Cc2ccc(Nc3ncc(F)c(-c4cc(F)c5nc(C)n(C(C)C)c5c4)n3)nc2)CC1` was tested. Which GFP- did it give?
Answer: 0.983

Question: Which GFP- does the source give for `CC(=O)SCC(Cc1ccccc1)C(=O)NCC(=O)OCc1ccccc1` (stereo not drawn) [Racecadotril] here?
Answer: 0.972

Question: `CCOC(=O)c1c(CSc2ccccc2)n(C)c2cc(Br)c(O)c(CN(C)C)c12` [Arbidol HCl] was tested. Which GFP- did it give?
Answer: 0.933

Question: With `C[C@H](NC(=O)[C@@H](O)c1cc(F)cc(F)c1)C(=O)N[C@@H]1C(=O)N(C)c2ccccc2-c2ccccc21` as the compound, how does the GFP- read?
Answer: 0.963

Question: Which GFP- does the source give for `Cc1c(CN2CCN(C(=O)[C@H](C)O)CC2)sc2c(N3CCOCC3)nc(-c3cnc(N)nc3)nc12` here?
Answer: 0.612

Question: With `CC(C)(C)c1nc(-c2cccc(NS(=O)(=O)c3c(F)cccc3F)c2F)c(-c2ccnc(N)n2)s1` [Dabrafenib] as the compound, how does the GFP- read?
Answer: 0.448

Question: How did the GFP- turn out when `N=C(N)Nc1ccc(C(=O)Oc2ccc3cc(C(=N)N)ccc3c2)cc1` [Nafamostat] was run?
Answer: 1.16

Question: Which GFP- does the source give for `COc1cccc2c1C(=O)c1c(O)c3c(c(O)c1C2=O)C[C@@](O)(C(=O)CO)C[C@@H]3O[C@H]1C[C@H](N)[C@H](O)[C@H](C)O1` [Doxorubicin] here?
Answer: 0.72

Question: `Cc1cc(CN2CCN(c3c(Br)cnc4[nH]c(-c5ccc(N6CCN(C)CC6)cc5)nc34)CC2)no1` was tested. Which GFP- did it give?
Answer: 0.664 ± 0.17

Question: How did the GFP- turn out when `COc1ccc(C[C@H](NC(=O)[C@H](C)NC(=O)CN2CCOCC2)C(=O)N[C@@H](Cc2ccccc2)C(=O)[C@]2(C)CO2)cc1` was run?
Answer: 0.791

Question: `CC(C)(C)Cn1c(N)nc2ccc(-c3[nH]c(C(C)(C)C)nc3-c3ccc(F)cc3)nc21` was tested. Which GFP- did it give?
Answer: 0.974

Question: For `CC(C)c1nc(CN(C)C(=O)N[C@@H](CCN2CCOCC2)C(=O)N[C@H](CC[C@H](Cc2ccccc2)NC(=O)OCc2cncs2)Cc2ccccc2)cs1` [Cobicistat], which GFP- is on record?
Answer: 1.04

Question: Which GFP- does the source give for `COc1cc(Nc2ncc(F)c(Nc3ccc4c(n3)N(COP(=O)(O)O)C(=O)C(C)(C)O4)n2)cc(OC)c1OC` [Fostamatinib] here?
Answer: 0.771

Question: Which GFP- does the source give for `O=C1c2cccc(O)c2C(=O)c2c(O)cc(CO)cc21` [Aloe-emodin] here?
Answer: 1.13

Question: Which GFP- does the source give for `Oc1cc2c(cc1O)[C@@H]1c3ccc(O)c(O)c3OC[C@]1(O)C2` [Hematoxylin] here?
Answer: 0.962

Question: How did the GFP- turn out when `CNC(=O)c1ccccc1Nc1nc(Nc2ccc(N3CCOCC3)cc2OC)ncc1Cl` was run?
Answer: 0.742

Question: For `c1cnc2cc3c(cc2n1)C1CNCC3C1` [Varenicline Tartrate], which GFP- is on record?
Answer: 0.907

Question: How did the GFP- turn out when `Cc1ccc([N+](=O)[O-])cc1S(=O)(=O)N(C)/N=C/c1cnc2ccc(Br)cn12` was run?
Answer: 0.385

Question: With `CCCCc1ncc(/C=C(\Cc2cccs2)C(=O)O)n1Cc1ccc(C(=O)O)cc1` [Eprosartan] as the compound, how does the GFP- read?
Answer: 0.961

Question: `COc1ccc2c(c1)c(CC(=O)N1CCOCC1)c(C)n2C(=O)c1ccc(Cl)cc1` was tested. Which GFP- did it give?
Answer: 1.15
